Data from PubChem BioAssay AID1159580 (chemical genetic matrix, 2015).
Screen size: about 5,500 compounds; about 2,000 (36%) were called active. Not shown: some 18% with an inconclusive outcome. Rule as the data show it: active = normalized growth mostly below about 0.91 (no sharp cut-off); inconclusive = no clear call, values can overlap the other calls; inactive = mostly above about 0.92. This is one part of the list.

Experiment: chemical genetic growth profiling, strain panel (AID 1159580);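 also: tested at 20 µM; growth read once vehicle control cultures reached saturation at 30 °C; 1 = growth at the plate median or of vehicle wells; lower values mean less growth of the strain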
Settings: S. cerevisiae deletion strains, growth OD

Measured: normalized growth

N#Cc1c(N)sc2c1CCCCC2
active: locus YEL061C, strain CIN8, hits give low values 0.903 | locus YHR030C, strain SLT2, hits give low values 0.616 | locus YKL190W, strain CNB1, hits give low values 0.927 | locus YLR085C, strain ARP6, hits give low values 0.714 | locus YMR307W, strain GAS1, hits give low values 0.662 | locus YPL241C, strain CIN2, hits give low values 0.846 | locus YPR135W, strain CTF4, hits give low values 0.498
inactive: locus YAL013W, strain DEP1, hits give low values 0.959 | locus YBR229C, strain ROT2, hits give low values 0.951 | locus YCL061C, strain MRC1, hits give low values 0.945 | locus YDL101C, strain DUN1, hits give low values 0.971 | locus YDR150W, strain NUM1, hits give low values 1.02 | locus YGR078C, strain PAC10, hits give low values 0.961 | locus YHR087W, strain rtc3, hits give low values 0.975 | locus YJL187C, strain SWE1, hits give low values 0.963 | locus YJR043C, strain POL32, hits give low values 0.992 | locus YJR075W, strain HOC1, hits give low values 0.945 | locus YLR039C, strain RIC1, hits give low values 0.96 | locus YLR058C, strain SHM2 (second series), hits give low values 0.956 | locus YLR262C, strain YPT6, hits give low values 0.955 | locus YML094W, strain GIM5, hits give low values 0.878 | locus YMR219W, strain ESC1, hits give low values 0.95 | locus YMR263W, strain SAP30, hits give low values 0.984 | locus YNL153C, strain GIM3, hits give low values 0.953 | locus YNL298W, strain CLA4 (second series), hits give low values 0.944 | locus YNL322C, strain KRE1, hits give low values 0.964 | locus YNR030W, strain Alg12, hits give low values 0.895 | locus YPL055C, strain LGE1, hits give low values 0.97
